Screening data: PubChem, National Center for Advancing Translational Sciences (NCATS)
A selection: hits, their analogues and other compounds. The true share with any hit is near 7.9%.
SW480 rerep: A quantitative high throughput screen for small molecules that induce DNA re-replication in SW480 colon adenocarcinoma cells | SW480 DNA re-replication, Hoechst DNA content imaging, 48 h | Potency, µM (highest dose often 46.1 µM), without a hit: at the top dose re-replication activation, hits mostly activators | 1.8% of 340,000 active; further: % of control where 0% means no effect; nearly all actives have a fitted effect of over 55% in size
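SW480 cells exposed to compounds for 48 hr at 37 C, 5% CO2, then Hoechst-stained 40 min. Nuclear DNA content imaged by fluorescence scanning (405 nm excitation, 500-530 nm emission); re-replication scored as increased high-intensity nuclei.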
MCF10A rereplic: A quantitative high throughput screen for small molecules that induce DNA re-replication in MCF 10a normal breast cells; MCF 10A DNA re-replication, Hoechst nuclear intensity, 48 h; Potency, µM (titrated, usually from 46.1 µM), for the others: top-dose activity, positive = re-replication, hits mostly activators; 2.9% of 350,000 active; AID 624296, 2012; further: % of control where 0% means no effect; nearly all actives have a fitted effect of over 50% in size
KB-3-1 tox: qHTS assay for MDR1-selective chemotherapeutics: Primary screen using the parental adenocarcinoma cell KB-3-1 | 1.4% of 400,000 active | Potency, µM (series often up to 46.1 µM), actives largely listed as cytotoxic | KB-3-1 viability, CellTiter-Glo ATP luminescence, 72 h | AID 1347075, 2019; further: on the % scale 0 is the no-effect control and ±100 the full control effect; nearly all actives have a fitted effect of over 60% in size
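Cytotoxicity measured as CellTiter-Glo luminescence after 72 h at 37 C. Compound titrations were pinned onto drug-naive KB-3-1 parental adenocarcinoma cells grown in DMEM with 10% FBS, and normalized data fitted to concentration-response curves.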
HT1080 IDH1KD tx: qHTS for induction of synthetic lethality in tumor cells producing 2HG: qHTS for the HT-1080-IDH1KD cell line; 2% of 360,000 active; Potency, µM (highest dose often 46.1 µM), inactives show at the top dose activity, negative = toxicity, hits mostly cytotoxic; HT-1080 IDH1 knockdown viability, ATP luminescence, 48 h;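 further: 0% = DMSO wells and -100% = cell-free medium wells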
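CellTiter-Glo luminescence after 48 h compound exposure at 37 degrees C of IDH1-knockdown HT-1080 cells in 5% FBS RPMI. %Activity scaled between DMSO wells and cell-free media wells, with curves fitted and assigned curve classes.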
HT1080NT lethal: qHTS for induction of synthetic lethality in tumor cells producing 2HG: qHTS for the HT-1080-NT fibrosarcoma cell line; AID 686970, 2013; Potency, µM (titrated, usually from 46.1 µM), inactives show top-dose activity, negative = less viability, hits mostly cytotoxic; 1.6% of 360,000 active; HT-1080-NT fibrosarcoma viability, CellTiter-Glo ATP luminescence, 48 h;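 further: NT is the 2HG producing partner of a matched IDH1 knockdown line; 0% = DMSO-treated cells and -100% = media-only wells without cells; nearly all actives have a fitted effect of over 55% in size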
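HT-1080-NT; 750 cells/well; 5% FBS RPMI; 48 h compound, 37 degrees C; CellTiter-Glo luminescence; curve fitting and curve-class assignment.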
KB-V1 MDR tox: qHTS assay for MDR1-selective chemotherapeutics: Primary screen using the drug-selected MDR subline cells KB-V1; 3.4% of 400,000 active; KB-V1 MDR cells viability, CellTiter-Glo, 72 h; Potency, µM (highest dose often 46.1 µM), most hits filed as cytotoxic; further: on the % scale 0 is the no-effect control and ±100 the full control effect; nearly all actives have a fitted effect of over 60% in size
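Cytotoxicity toward P-gp-expressing KB-V1 cells was determined as loss of CellTiter-Glo luminescence after 72 h at 37 degrees C. Compounds were tested in quantitative HTS format across a concentration range, with curves fitted to normalized data.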
Active calls of the source: *; i = inactive; u = inconclusive; x = no result given; ! = not active in a repeat. The call rests on the fitted dose curve; in most records, active means well fitted curve in the direction sought with a large enough effect; inconclusive means small, poorly fitted or top-dose-only effect, or another doubt; inactive means no such curve, though single readings can be large; an effect the other way counts as inactive or inconclusive. Potency means the concentration at half of the fitted maximal effect.

SMILES	SW480 rerep	MCF10A rereplic	KB-3-1 tox	HT1080 IDH1KD tx	HT1080NT lethal	KB-V1 MDR tox
O=C(O)C1CCCN1S(=O)(=O)c1cccc(S(=O)(=O)N2CCCC2C(=O)O)c1 (configuration not stated)	3.0%	18.5%	i	4.6%	14.9%	i
CCOC(=O)C1=C(C)NC(C)=C(C(=O)OCC)C1/C=C/c1ccccc1OC	23.1µM*	u	i	-5.6%	-7.0%	20.6µM*
COc1ccc(NC2CCCN(C(=O)COc3ccc(Cl)cc3C)C2)cc1OC (configuration not stated)	0.4%	5.1%	i	-2.3%	-4.3%	7.31µM*
CCCCOC(=O)CSC1=C(C#N)C(c2ccccc2OCC)C(C#N)C(=O)N1 (configuration not stated)	10.3µM*	u	i	-15.4%	-6.0%	u
CC(C)CC(N)c1csc(NC(=O)Nc2ccccc2C(C)(C)C)n1 (configuration not stated)	x	x	u	u	u	23.1µM*
CCOC(=O)c1c(NC(=O)CSc2nnc(C)s2)sc2c1CCC(CC)C2 (configuration not stated)	u	12.0%	i	-9.1%	2.3%	5.8µM*
Cc1nn2c(C)c(C(=O)Nc3ccccc3)cnc2c1-c1ccccc1	13.4%	u	i	-25.5%	-27.7%	u
COc1ccc(C2/C=C\CN(C(=O)c3ccccc3)[C@H](Cc3ccccc3)C(=O)N2Cc2ccc(F)cc2)cc1 (some centres not stated)	5.9%	u	u	-3.4%	-7.6%	i
O=C(CSc1nnc(-c2ccccc2)n1Cc1ccccc1)NNC(=O)c1ccccc1O	5.17µM*	20.4%	u	-20.1%	-7.5%	i
COc1cc(-c2nc3cc(C)ccn3c2NC2CCCCC2)ccc1-c1ccc(C(C)=O)cc1	u	u	i	u	-19.9%	i
Cc1ccc2nc(COc3ccccc3NC(=O)COc3ccc(F)cc3)cc(=O)n2c1	x	x	i	x	x	i
O=C(NCc1cccc(C(F)(F)F)c1)C1CC(c2cccc(F)c2)=NO1 (configuration not stated)	-6.7%	u	i	4.6%	7.4%	i
CCCN(Cc1nnc(-c2ccccc2Cl)o1)C(=O)COc1ccc(Cl)cc1	-1.6%	7.4%	i	2.4%	4.5%	4.11µM*
COC(=O)c1c(NC(=O)c2ccc(C)cc2)sc(Cc2ccccc2)c1C	-0.3%	20.2%	i	0.9%	12.0%	i
COc1ccccc1N1CCN(C(=O)c2cc3sccc3n2C)CC1	-7.3%	20.8%	i	-11.8%	-2.6%	i
COc1ccc2cc(C(C)C(=O)N3CCC(C)CC3)ccc2c1 (configuration not stated)	u	u	20.6µM*	u	14.6µM*	u
COc1cc(N/N=C(\C)c2ccc(O)c(C)c2)nc(-c2ccccc2)n1	u	u	i	u	20.6µM*	i
CCOC(=O)N1CCN(C(=O)CN(c2ccc(Cl)c(C(F)(F)F)c2)S(C)(=O)=O)CC1	-10.2%	17.9%	i	-0.8%	-1.8%	23.1µM*
CCN(CC(=O)NC(C)C)C(=O)C(CCSC)NC(=O)c1cccc(C)c1 (configuration not stated)	-2.5%	1.7%	i	-1.9%	-0.9%	23.1µM*
Nc1nonc1-n1nnc(C(=O)N/N=C/c2ccncc2)c1CSc1ccccc1	-23.2%	5.1%	i	-8.5%	-8.0%	i
CN1CCN(c2nc(-c3ccccn3)nc3ccccc23)CC1	u	22.9%	i	7.94µM*	7.94µM*	23.1µM*
COc1ccc(CNC(=O)C2CCC(CNS(=O)(=O)c3cccc4nsnc34)CC2)cc1 (configuration not stated)	6.3%	0.1%	i	-1.4%	-2.0%	i
CC(OC(=O)c1cccc(-n2cnnn2)c1)C(=O)Nc1ccccc1F (configuration not stated)	7.5%	2.8%	i	-3.7%	-2.6%	i
COc1ccc(-c2cc(-c3nnc(COC(=O)CC4CCCC4)o3)c3ccccc3n2)cc1OC	u	14.6µM*	i	8.2%	-0.3%	i
CCc1ccc2c(c1)C1(C(=O)N2)N2CCCC2C(C(=O)c2ccc3ccccc3c2)C12C(=O)Nc1ccccc12 (configuration not stated)	u	u	u	20.6µM*	18.4µM*	u
SMILES	SW480 rerep	MCF10A rereplic	KB-3-1 tox	HT1080 IDH1KD tx	HT1080NT lethal	KB-V1 MDR tox
Cc1ccc(Cl)cc1N1CCN(C(=O)CCC(=O)O)CC1	-16.3%	8.8%	i	-1.5%	-2.9%	i
O=C(CNC(=O)c1ccccc1F)NC1CCN(Cc2ccccc2)CC1	-2.6%	4.8%	i	10.0%	11.6%	i
CCCc1cc(=O)[nH]c(SCC(=O)Nc2sc(C(N)=O)c(C)c2C(=O)OCCOC)n1	11.2%	-5.2%	8.2µM*	2.59µM*	2.31µM*	u
N=c1c(C(=O)NC2CCCC2)cc2c(=O)n3ccccc3nc2n1C1CCCCC1	4.61µM*	2.91µM*	i	12.0%	0.9%	u
Cc1cc(C(=O)N/N=C/c2ccc(Cl)c([N+](=O)[O-])c2)c(C)n1-c1ccc(F)cc1	16.9%	11.6µM*	5.8µM*	20.6µM*	u	u
CCN1CCN(Cc2ccc(NC(=O)c3ccc(C)c(/C=C/c4cnc(Nc5cc(N6CCNCC6)nc(C)n5)cn4)c3)cc2C(F)(F)F)CC1	u	u	u	18.4µM*!	u	u
COc1ccc(-c2csc(NC(=O)CCn3cnc4ccccc4c3=O)n2)cc1OC	-0.3%	-4.7%	i	-2.0%	-6.1%	18.4µM*
C=CCOC(=O)C1=C(C)NC(=O)NC1c1cn(-c2ccccc2)nc1-c1cccs1 (configuration not stated)	-5.9%	9.7%	i	10µM*	u	20.6µM*
COCCn1cc(-c2csc(N)n2)c2ccccc21	18.4%	-11.0%	i	10.7%	-2.5%	i
C=C1CC2C3CC[C@@]4(OCOC45COCO5)[C@@]3(C)C(O)CC2[C@@]2(C)CCC(=O)C=C12 (some centres not stated)	u	5.17µM*	i	u	-24.9%	u
Cc1cccc(NC(=S)N=Nc2c(O)n(C)c3ccc(S(=O)(=O)N4CCOCC4)cc23)c1	u	20.5%	u	-25.8%	-6.6%	0.731µM*
Cn1cnnc1SCC(=O)Nc1ccc(C#N)cc1	x	x	i	x	x	i
O=C(CN1CCCCC1)N1CCN(c2ccccc2)CC1	9.7%	1.2%	i	12.2%	2.5%	i
O=C(COC(=O)Cc1ccccc1[N+](=O)[O-])Nc1nnc(-c2ccccc2)o1	-12.2%	18.4µM*	i	-0.8%	-8.9%	u
